# KDM5B inhibitor = blocks human KDM5B histone demethylase activity | Q9UGL1 | KDM5B demethylase, FDH-coupled NADH fluorescence (FDH is formaldehyde dehydrogenase) | Potency, µM (highest dose often 57.7 µM), actives largely listed as inhibitors | 220,000 tested, 2.6% active; active means well fitted inhibition curve with a large enough effect; further: 0% is about no effect; nearly all actives have a fitted effect of over 70% in size
#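 Compound dilutions met 200 nM (final) KDM5BΔAP for 10 min at room temperature before substrate addition. The substrate mix held 12.5 µM H3K4me3 with cofactors 25 µM α-ketoglutarate and 50 µM Fe²⁺. NADH signal gain over 30 min defined activity.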
# * = called active by the depositor; i = inactive. The entries come from a sample that favours hits as a whole. Potency means the concentration at half of the fitted maximal effect.
SMILES,KDM5B inhibitor
CSc1ccccc1C(=O)N1CC(C)CC(C)C1 (stereo not given),i
CCCCC(=O)NC1CCN(c2cnn(C)c(=O)c2)CC1,i
Cc1ccc(CCNC(=O)c2ccc(CNS(=O)(=O)c3ccccc3)cc2)cc1,i
COc1ccc(/C=C/c2ccc3c(c2)C(=O)N2CC[C@H](N)[C@H]2C(=O)N3)cc1,35µM*
COc1ccc(CCN2C(=O)O[C@@H]3CN(c4nc(OC)cc(OC)n4)C[C@@H]32)cc1,i
COc1ccccc1N1CCN(c2ncccc2CNC(=O)C2CCCO2)CC1 (stereo not given),i
CCOC(=O)c1ccc(N2C(=O)c3n[nH]c(-c4ccco4)c3C2c2cccnc2)cc1 (stereo not given),i
COc1ccc(-c2c(C)oc3c(C)c(O)ccc3c2=O)cc1,i
COc1ccc(NC(=O)CSc2nc(C)cc(C)c2C(=O)Nc2ccccc2OC)cc1,i
COc1cccc(CC(=O)NCc2nnc3cc(-c4nc(C(C)C)no4)ccn23)c1,28µM*
COc1ccc(NC(=O)c2cc3n(n2)CC(c2ccc(Cl)cc2)OC3)cc1Cl (stereo not given),25µM*
CN(C)CCN(Cc1ccco1)S(=O)(=O)c1cc2c(cc1Cl)NC(=O)CO2,i
Cc1ccc2cc(COC(=O)c3ccco3)c(=O)[nH]c2c1,i
Cc1[nH]c(=O)c(C#N)cc1C(=O)N1CCCC2(CCC(=O)N(C3CC3)C2)C1 (stereo not given),28µM*
COc1cccc(Nc2ncc3c(n2)C(C)(C(=O)NC2CCOCC2)CC3)c1 (stereo not given),i
CCOC(=O)c1ccc(N2C(=O)c3n[nH]c(-c4ccco4)c3C2c2ccc(O)c(OC)c2)cc1 (stereo not given),i
COc1ccc(S(=O)(=O)NCCNc2cc(C)nc3ccnn23)cc1,28µM*
CCOCCOC1CCN(S(=O)(=O)Cc2ccccc2)CC1,i
CCn1c(CCc2ccc(NC(=O)c3ccc(C#N)cc3)cc2)nc2ccccc21,i
Cc1ccc(C)c(C(=O)CN2C(=O)NC3(CCCCCCC3)C2=O)c1,i
CCc1ccc(CNC(=O)C2Cn3cccc3C(=O)N2)cc1 (stereo not given),i
CCc1ccc(N2C(=O)N(CC(=O)NC(C)CC)c3ccccc3S2(=O)=O)cc1 (stereo not given),i
COc1cccc(Cl)c1-c1nccc2c(=O)cc(N(C)C)oc12,i
O=C(O)c1cnc(-c2ccccc2)nc1-c1ccncc1,i
O=C1NC2(CCCN([S+](=O)([O-])c3cccc(C(F)(F)F)c3)C2)COc2ccccc21 (stereo not given),35µM*
SMILES,KDM5B inhibitor
COCCNC(=O)Cn1c(=O)n(CCCCCC(=O)NCc2ccccc2Cl)c(=O)c2sccc21,i
CC(=O)c1ccc(NC(=O)CN2C(=O)NC3(CCCc4ccccc43)C2=O)cc1 (stereo not given),i
O=C(N[C@H]1CCN2C(=O)c3cc(-c4ccc(F)cc4F)ccc3NC(=O)[C@H]12)c1cccs1,i
Cc1ccc(Cn2c(=O)c3ccccc3n3c(-c4cccc(O)c4)nnc23)cc1,i
COc1ccc(-c2[nH]nc3ncc(C(=O)N4CCN(Cc5ccccc5)CC4)nc23)c(C)c1,i
CC(=O)N[C@@H]1C=C[C@@H](c2c(C)nn(-c3ccc(C(C)(C)C)cc3)c2C)C1,i
O=C(NCc1nnc2cc(-c3nc(C4CC4)no3)ccn12)c1ccc2[nH]ccc2c1,i
COc1ccc(NC(=O)Cc2nc(-c3ccccc3)oc2C)c(OC)c1,i
Cc1ccc(C)c(Cn2c(N3CCC(C(=O)N4CCCCC4)CC3)nc3ccccc32)c1,i
Cc1noc([C@@H]2CN(Cc3cccc(F)c3)C[C@H]2CO)n1,i
Cc1nnc2n1CCC(N(C)C(=O)c1ccc3[nH]ccc3c1)CC2 (stereo not given),i
CCc1ccc(C(=O)Nc2ccc(-c3nnc4n3CCCC4)cc2)cc1,i
COCCNC(=O)c1ccc(OC2CCN(CCc3ccccc3)CC2)c(Cl)c1,i
Cc1cc(CN2CCC3(CCC(=O)N(C(C)C(=O)O)C3)CC2)on1 (stereo not given),i
COc1ccc(Cn2c(C(C)NC(=O)c3ccco3)nc3ccccc32)cc1 (stereo not given),i
CCN1CCN(C(=O)C2CCN(c3cnn(CCOC)c(=O)c3)C2)CC1 (stereo not given),i
Cc1ccccc1N(C)C1CN(C(=O)c2ccccc2F)C1,i
Cc1nn(C)cc1C(=O)N1CCC2(CC1)CN(c1ncccn1)CC2CO (stereo not given),28µM*
CCCCN(Cc1ccccc1)C(=O)C1CCN(C(=O)c2csc(Nc3ccc(C)cc3)n2)CC1,i
Cc1cc(NC(=O)CSc2nnnn2-c2cc(Cl)ccc2C)no1,i
N#Cc1cccc(CN2CCC[C@H]2c2nc(-c3ccc(OC4CCCCC4)nc3)no2)c1,i
Sc1nnc(-c2ccc(Cl)cc2)n1Cc1ccccc1,i
COc1ccc(NC(=O)C2(C)CCc3cnc(N4CCOCC4)nc32)cn1 (stereo not given),35µM*
Cc1cc(C(=O)N[C@@H]2CCC[C@@H](C(=O)NCc3cc(F)cc(F)c3)CC(=O)N(C)C2)no1,i
CCCC(=O)Nc1cccc(C(=O)NCCc2ccccc2)c1,i
SMILES,KDM5B inhibitor
CN(CC(=O)Nc1ccc(Cl)cc1)C(=O)c1ccc2c(c1)nnn2C,i
Cc1noc(C)c1C(=O)N1CCCC(c2nnc3n2CCNC3)C1 (stereo not given),i
Cc1ccc(C)c(NC(=O)c2cc3n(n2)CC(c2ccc(Cl)cc2)OC3)c1 (stereo not given),28µM*
COCC1CCCCN1C(=O)c1ccc2oc(CCc3ccccc3)nc2c1 (stereo not given),i
CC(C)Cn1c(SCc2noc(-c3ccc(Cl)cc3)n2)nnc1N1CCOCC1,i
COCCN1CC(C(=O)NCCOc2ccccc2)CCC1=O (stereo not given),i
Cc1ccc(SCCNC(=S)NC2CC2)cc1,i
O=C(NC1CCOC2(CCOCC2)C1)c1cnc2c(O)cccn2c1=O (stereo not given),32µM*
COc1cccc([S+](=O)([O-])N2CCC3(C2)OC(=O)Nc2cnccc23)c1 (stereo not given),i
Cc1ccc(-c2cc3c(=O)n(CCNC(=O)c4ccc(N(C)C)cc4)ccn3n2)cc1C,28µM*
CCCOc1c(Cl)cc(C(=O)NCC2CCCO2)cc1OCC (stereo not given),i
COc1ccc(C(=O)N2CCC(n3cc(-c4nc(C5CC5)no4)nn3)C2)cc1 (stereo not given),i
CN(C)c1cccc(C(=O)NC2CCN(c3cc(-c4ccccc4)[nH]n3)C2)c1 (stereo not given),25µM*
CC(=O)N1CCc2nn(CC(=O)N3CCc4ccccc43)c(=O)cc2C1,i
COc1ccc(-c2ccc3c(c2)C(=O)N2CC[C@H](NS(=O)(=O)c4cccs4)[C@H]2C(=O)N3)cc1,22µM*
Cc1ccc(NC(=O)N2CCC(n3cnnc3C3CC3)C2)cc1 (stereo not given),i
COc1ccccc1-c1ccnc(-n2ncc(C(=O)NCCc3cccnc3)c2C2CC2)n1,32µM*
CCCS(=O)(=O)N1CCC(c2noc(-c3cccnc3)n2)C1 (stereo not given),i
CC(C)C(=O)Nc1ccc2[nH]cc(C(C(=O)O)N3C[C@H](C)C[C@H](C)C3)c2c1 (stereo not given in full),i
O=C(c1ccccc1)N1CCc2nc(-c3ccccc3)nc(-c3ccc(Cl)cc3)c2C1,i
CNC(=O)[C@@H]1CN(C(=O)c2ccc(C)[nH]c2=O)C[C@H]1c1nc(COC)no1,25µM*
O=C1NC2(CCN(S(=O)(=O)c3ccccc3)CC2)N=C1c1cccs1,i
COCc1cc(C)nc2sc3c(c12)NCN(c1ccc(C)cc1)C3=O,i
